Source: PubChem
Most compounds without a hit are left out; they make up all but 2.3% or so of the library.
KDM4E inh = inhibitors of human JMJD2E histone demethylase; Potency, µM (top dose mostly 57.1 µM), for the others: top-dose activity change, negative = inhibition, usual class: inhibitors; AID 2147; actives 1.6% (n = 230,000); JMJD2E catalytic domain, FDH-coupled NADH fluorescence (FDH is formaldehyde dehydrogenase); B2RXH2; active = well fitted inhibition curve with a large enough effect, not every such curve was filed as active; inconclusive = small, poorly fitted or top-dose-only effect, or another doubt; inactive = no such curve, though single readings can be large or run the other way;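 note: potency is the fitted concentration of half-maximal effect; 0% = wells with enzyme and -100% = buffer wells without enzyme; nearly all actives have a fitted effect of over 50% in size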
RGS12 GoLoco inh = blocks human Gai1 binding to RGS12 GoLoco peptide, red readout; Potency, µM (doses to about 61.6 µM), for inactives: top-dose activity, negative = inhibition, actives largely listed as inhibitors; actives 0.44% (n = 230,000); P63096; AID 880; Gai1:RGS12 GoLoco peptide FP, rhodamine, 10 min; active = well fitted inhibition curve with a large enough effect, not every such curve was filed as active; inactive = no such curve, though single readings can be large or run the other way; note: potency is the fitted concentration of half-maximal effect; % is set by controls: 0 for no effect and ±100 for the full control effect; nearly all actives have a fitted effect of over 30% in size
Target sequence (P63096 whole entry, looked up): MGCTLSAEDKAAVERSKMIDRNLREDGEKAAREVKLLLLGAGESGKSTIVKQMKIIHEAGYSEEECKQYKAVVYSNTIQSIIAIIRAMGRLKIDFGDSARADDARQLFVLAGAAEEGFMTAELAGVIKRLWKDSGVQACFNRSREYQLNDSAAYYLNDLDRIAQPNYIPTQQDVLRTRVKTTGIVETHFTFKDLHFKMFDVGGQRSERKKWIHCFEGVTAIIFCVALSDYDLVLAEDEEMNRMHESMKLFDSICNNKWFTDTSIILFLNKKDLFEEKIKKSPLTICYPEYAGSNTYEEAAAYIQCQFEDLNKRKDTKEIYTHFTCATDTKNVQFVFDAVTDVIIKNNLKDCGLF
VDR inh = vitamin D3 receptor (human) inhibition; VDR-SRC2-3 peptide fluorescence polarization, 2 h; Potency, µM, without a hit: max response, negative = inhibition, most hits filed as inhibitors; P11473; actives 0.93% (n = 400,000); note: potency is the fitted concentration of half-maximal effect; % is set by controls: 0 for no effect and ±100 for the full control effect
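Fluorescence polarization assay measuring small-molecule disruption of VDR binding to the coregulator peptide SRC2-3. Compounds were pin-transferred (23 nl) into the reagent mix and incubated 2 h at room temperature before reading.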
HTT ATP protect = Huntington cell model cytoprotection by ATP luminescence; PC12 HTT-Q103 induced, cytoprotection, ATP luminescence, 40 h; Potency, µM (doses to about 56.4 µM), for inactives: cytoprotection (ATP increase), usual class: activators; actives 0.14% (n = 230,000); AID 1471; note: potency is the fitted concentration of half-maximal effect; % of control where 0% means no effect; nearly all actives have a fitted effect of over 45% in size
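Cells were plated at 1500 per well in phenol red-free DMEM with 5% equine and 5% calf serum. Tebufenozide (100 nM final) and compounds were added, then ATPlite reagent, and luminescence was read.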
FBPA coupling cs = coupling enzyme interference in Giardia aldolase counter-screen; coupling enzyme system counterscreen, AmpLite Red fluorescence; activity change, negative = inhibition, % at 58.2 µM, hits read low; actives 0.67% (n = 290,000); in the data active = activity change below about -30%; note: % is set by controls: 0 for no effect and ±100 for the full control effect
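Final compound at 57.5 uM, incubated 10 min at RT with coupling enzyme reagent (glyceraldehyde-3-phosphate), then 20 min with substrate and AmpLite Red detection. Fluorescence read at 525/598 nm; tests interference with the coupling assay, not aldolase inhibition.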
HttQ103 aggreg = inhibitors of mutant huntingtin aggregate formation in PC12 cells. actives 1.1% (n = 220,000). Potency, µM (titrated, usually from 46.1 µM), inactives show at the highest dose activity change, negative = inhibition, usual class: inhibitors. PC12 HttQ103-GFP aggregates, Acumen cytometry, 40 h; note: potency is the fitted concentration of half-maximal effect; % is set by controls: 0 for no effect and ±100 for the full control effect; nearly all actives have a fitted effect of over 60% in size
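Aggregates are detected as GFP objects 1–25 µm with signal 6 STDEV over background in lysates of induced PC12 cells. These carry Huntingtin exon 1 with 103 glutamines fused to GFP under an ecdysone promoter; compounds titrated.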
An asterisk follows results filed as active; ? = inconclusive; . = no result shown; ! = not confirmed by another sample; [ ] = dose if it differs, or a comment. Unless noted, calls come from the whole dose curve; as a rule, active = well fitted curve in the direction sought with a large enough effect; inconclusive = small, poorly fitted or top-dose-only effect, or another doubt; inactive = no such curve, though single readings can be large; an effect the other way counts as inactive or inconclusive.

SMILES	KDM4E inh	RGS12 GoLoco inh	VDR inh	HTT ATP protect	FBPA coupling cs	HttQ103 aggreg
COc1cc(OC)c(NC(=O)CN2CCCN(Cc3ccccc3C)S2(=O)=O)cc1Cl	.	.	4%	.	.	.
CCS(=O)(=O)C1=NN2C(=N)/C(=C\c3ccc(OS(=O)(=O)c4ccccc4)cc3)C(=O)N=C2S1	.	.	50µM*	.	.	.
c1cnc(N2CCN(Cc3c[nH]c4ccccc34)CC2)nc1	-1%	7%	5%	-86%	-1	11µM*
N#Cc1sc(=O)[nH]c1Cl	.	.	79µM*	.	10	.
Cc1ccccc1NCc1ccccc1O	-8%	.	10%	-29%	-33*	?
C=C1C(=O)[C@@]23[C@H](O)C[C@@H]4C(C)(C)CC[C@H](O)[C@@]4(C)[C@@H]2CC[C@@H]1[C@H]3O	2%	9%	?	.	6	2.8µM*
CNC(=S)/N=C/NOCc1ccc(Cl)cc1Cl	8%	-5%	6%	-33%[10 µM]	-3	7.9µM*
COc1ccccc1CN1C(=O)C(=O)c2cccc(C)c21	.	.	-1%	.	.	.
COc1cc(/C=C/C(=O)NC(C)C2CC3CCC2C3)cc(OC)c1OC (centres undefined)	.	.	-14%	.	1	.
Cc1ccc(C)c(NC(=O)CSc2nc(=O)n(Cc3ccncc3)c3c2CCC3)c1	.	.	15%	.	.	.
COc1ccc(N=Cc2nc(-c3ccccc3)oc2OC(C)=O)cc1	12%	-1%	28µM*	16%[10 µM]	2	6%[9.22 µM]
COc1cccc(-c2nccc(N(C)Cc3ccco3)n2)c1	.	10%	35µM*	-49%	0	.
COc1ccccc1-c1nc(N(C)Cc2ccco2)c2ccccc2n1	.	-5%	?	-100%	3	.
N#CCCn1c(=O)c(-c2cc(F)cc(F)c2)nc2cnc(N3CCOCC3)nc21	.	4%	-13%	-3%	4	.
CC1CCCC/C1=N\NC(=S)NCCc1ccccc1 (centres undefined)	5%	11%	-21%	?	2	?
Cc1cc(N/N=C/c2ccc(O)c(C)c2O)nc(-c2ccccc2O)n1	25µM*	9%	10%	25%[10 µM]	-1	16µM*
COc1cc([C@@H]2c3cc4c(cc3[C@@H](O[C@@H]3O[C@H]5CO[C@@H](C)O[C@@H]5[C@@H](O)[C@H]3O)[C@@H]3COC(=O)[C@@H]23)OCO4)cc(OC)c1O	1%	28µM*	.	-33%	-49*	.
Cc1ncc(CO)c(/C=N/NC(=O)c2cc(O)c(O)c(O)c2)c1O	13µM*	11%	.	13%[10 µM]	-14	8%
O=C(O)c1ccccc1Nc1ccc([N+](=O)[O-])cc1	-4%	8%	-8%	-55%[10 µM]	10	6%
CN(C)S(=O)(=O)c1cccc(C(=O)NCCOC(=O)c2cc(F)c(F)cc2Cl)c1	.	.	-1%	.	-1	.
Cc1c(Cl)c(C(=O)NNC(=S)Nc2ccc(F)cc2)nn1C	20µM*	13%	-7%	3%[10 µM]	-1	6%[9.22 µM]
CC(C)NS(=O)(=O)c1ccc(CCC(=O)N2CCC(C(N)=O)CC2)cc1	?	8%	15%	31%[10 µM]	-31*	4%[9.22 µM]
Fc1cc(F)cc(-c2oncc2-c2nnnn2-c2ccccc2)c1	7%	-4%	-19%	12%[10 µM]	2	-16%
O=C(NCCc1ccc(Cl)cc1)Nc1cccc(Cl)c1	4%	6%	-1%	-83%	-3	8.9µM*
CN(C)CCCN(C(=O)CCOc1ccccc1)c1nc2c(F)cccc2s1	2%	-14%	?	-176%	4	13µM*
CCOc1cccc(CNc2ccc(O)cc2)c1OCc1ccccc1Cl	0%	-27%	40µM*!	13%[10 µM]	1	-2%
Cc1cc(C(=O)OCC(=O)NC(C)c2ccc(F)cc2)c(C)o1 (centres undefined)	.	.	-11%	.	.	.
Cc1cc(C)n(CCC(=O)Nc2ccc(Cl)cc2)n1	.	.	11%	.	.	.
Cc1cccc(OCC(=O)Nc2nc3ccc([N+](=O)[O-])cc3s2)c1	2%	-9%	16%	-7%	5	?
O=C(CN1C(=O)NC2(CCCC2)C1=O)OCc1ccc(Cl)cc1Cl	.	.	-14%	.	.	.
